Measured values as given in the supplement of paper PMC12350171.
Where a name gives a salt, the structure may show the parent alone. A number with no mark means an inactive call.

Legend:
Conditions in all cases: 20 µM
[1] = system: Salmonella enterica typhimurium; assay: growth AUC normalised to DMSO control (fraction of control); higher = less growth inhibition, active = hit call of the paper
Outline: (§1)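 Pathogens passaged twice anaerobically were inoculated at a starting OD578 of 0.01 into pre-reduced mGAM plates with drug at 20 μM and 1% DMSO, sealed with breathable membranes. Haemophilus parainfluenzae medium was supplemented with hemin and NAD. OD578 was read hourly for 24 h, with three biological replicates. Growth-curve AUC was computed by the trapezoidal rule up to the exponential-to-stationary transition and normalised to DMSO controls on the same plate.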

Shigella flexneri = assay: as above
Outline: as §1

Vibrio cholerae = assay: as above
Outline: as §1

[2] = system: Yersinia pseudotuberculosis; assay: as above
Outline: as §1

P. vulgatus RND KO = assay: growth AUC normalised to DMSO control (median) (fraction of control); higher = less growth inhibition, active = hit call of the paper
Outline: (§2)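 In 96-well plates of mGAM seeded at OD578 0.01, strains that had been passaged twice overnight without oxygen were exposed to approved-drug library compounds at 20 μM with 1% DMSO. Hourly OD578 readings were taken for 24 h in an anaerobic incubator. The trapezoidal-rule area under the curve, with curves truncated at entry into stationary phase, was expressed relative to same-plate vehicle wells as the median of three biological replicates.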

P. vulgatus WT = assay: as above
Outline: as §2

[3] = system: S. enterica typhimurium WT; assay: as above
Outline: as §2

[4] = system: S. enterica typhimurium tolC KO; assay: as above
Outline: as §2
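Throughout, for growth AUC normalised to DMSO control (median): active when median AUC fell below 0.1.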

Compound	growth AUC normalised to DMSO control [1]	growth AUC normalised to DMSO control (Shigella flexneri)	growth AUC normalised to DMSO control (Vibrio cholerae)	growth AUC normalised to DMSO control [2]	growth AUC normalised to DMSO control (P. vulgatus RND KO)	growth AUC normalised to DMSO control (P. vulgatus WT)	growth AUC normalised to DMSO control [3]	growth AUC normalised to DMSO control [4]
Clc1ccc2c(c1)C(N1CCNCC1)=Nc1ccccc1O2 [Amoxapine]	0.988	1.01	0.8 (active)	1.01	0.795	0.759	1.01	0.972
Oc1c(I)cc(Cl)c2cccnc12 [Clioquinol]	1.03	0.996	1.07	1.01	0.134	0.0312 (active)	1.01	0.55
CC(C)(C(=O)O)c1ccc(C(O)CCCN2CCC(C(O)(c3ccccc3)c3ccccc3)CC2)cc1 (stereo not drawn) [Fexofenadine hydrochloride]	1.02	1.02	1.04	0.99	1.01	1.01	1.01	1
Cc1ccc(C)c(OCCCC(C)(C)C(=O)O)c1 [Gemfibrozil]	0.997	0.972	0.983	1	0.969	0.972	1	0.977
COc1c(N2CCNC(C)C2)c(F)cc2c(=O)c(C(=O)O)cn(C3CC3)c12 (stereo not drawn) [Gatifloxacin]	0.0102 (active)	0.0167 (active)	0.0355 (active)	0.0287 (active)	0.0163 (active)	0.0109 (active)	0.0104 (active)	0.0044 (active)
C[C@]12CC[C@@H]3c4ccc(O)cc4CC[C@H]3[C@@H]1CCC2=O [Estrone]	0.984	0.96	0.0258 (active)	0.975	0.977	0.964	0.999	0.974
CC[C@H](c1ccc(O)cc1)[C@@H](CC)c1ccc(O)cc1 [Hexestrol]	0.998	1	0.932	0.999	0.766	0.825	0.989	0.889
Nc1nc(NC2CC2)c2ncn([C@H]3C=C[C@@H](CO)C3)c2n1 [Abacavir sulfate]	1.01	0.989	0.989	0.971	0.989	1.01	1.01	1
COc1ccccc1N1CCN(CCCNc2cc(=O)n(C)c(=O)n2C)CC1 [Urapidil hydrochloride]	1.01	0.992	0.984	1	0.976	0.976	1	0.992
CCCCCCCCNC(C)C(O)c1ccc(SC(C)C)cc1 (stereo not drawn) [Suloctidil]	1.02	0.995	1	0.937	0.992	1.02	1.02	0.997
O=C(O)/C=C/c1ccc(Cn2ccnc2)cc1 [Ozagrel hydrochloride]	1.02	1.02	0.995	1.01	1.02	1.05	1	1
CCN(CC)CC(=O)Nc1c(C)cccc1C [Lidocaine hydrochloride]	0.999	1.02	1.01	1	1.02	1.03	0.963	0.996
C#CCN(C)CCCOc1ccc(Cl)cc1Cl [Clorgyline hydrochloride]	0.966	0.955	0.862 (active)	0.994	0.999	1.01	0.976	0.93
COc1ccc2[nH]c([S+]([O-])Cc3ncc(C)c(OC)c3C)nc2c1 (stereo not drawn) [Omeprazole]	0.958	0.998	1.05	1	1.02	1.03	1	0.952
Clc1ccc(CCC(Cn2ccnc2)Sc2c(Cl)cccc2Cl)cc1 (stereo not drawn) [Butoconazole nitrate]	1	1.01	0.98	0.745	0.998	1	1.01	0.999
CCN1CCC[C@H]1CNC(=O)c1c(OC)ccc(Br)c1OC [Remoxipride hydrochloride]	1.01	1.04	1.03	1.01	1.03	1.06	1.01	1.01

Compound	growth AUC normalised to DMSO control [1]	growth AUC normalised to DMSO control (Shigella flexneri)	growth AUC normalised to DMSO control (Vibrio cholerae)	growth AUC normalised to DMSO control [2]	growth AUC normalised to DMSO control (P. vulgatus RND KO)	growth AUC normalised to DMSO control (P. vulgatus WT)	growth AUC normalised to DMSO control [3]	growth AUC normalised to DMSO control [4]
COc1ccccc1OCC(O)CN1CCN(CC(=O)Nc2c(C)cccc2C)CC1 (stereo not drawn) [Ranolazine]	1	1	1.01	1.01	0.994	1	0.998	0.998
CCCNC(C)(C)COC(=O)c1ccccc1 [Meprylcaine hydrochloride]	0.996	1.02	1.01	1.01	0.984	1.01	1	0.995
Nc1nc2c(ncn2COCCO)c(=O)[nH]1 [Acyclovir]	1.01	1.01	1.01	0.995	1.05	1.02	1	1
CCn1nc(C(=O)O)c(=O)c2cc3c(cc21)OCO3 [Cinoxacin]	0.0189 (active)	0.0786 (active)	0.0544 (active)	0.0459 (active)	1	1.01	0.0574 (active)	0.0349 (active)
CC[C@]12CCCN3CCc4c(n(c5ccccc45)[C@@](O)(C(=O)OC)C1)[C@@H]32 [Vincamine]	1.02	0.979	0.995	0.989	1.02	1.05	1.02	1
CC/C(=C(/CC)c1ccc(O)cc1)c1ccc(O)cc1 [Diethylstilbestrol]	1	0.983	0.93	0.973	0.744	0.827	1	0.827
C=CC1=C(C(=O)O)N2C(=O)[C@@H](NC(=O)/C(=N\O)c3csc(N)n3)[C@H]2SC1 [Cefdinir]	0.00595 (active)	0.00663 (active)	0.0728 (active)	0.023 (active)	0.0139 (active)	0.0141 (active)	0.0086 (active)	0.00501 (active)
CCOC(=O)[C@@](C)(N)Cc1ccc(O)c(O)c1 [Methyldopate hydrochloride]	0.999	1.04	1.06	1.02	0.964	1.02	1.01	1.02
O=C(O)CCC(=O)Nc1ccc(S(=O)(=O)Nc2nccs2)cc1 [Succinylsulfathiazole]	1	0.997	0.999	1	1	1.05	1	0.994
Cc1ccc(Cl)c(Nc2ccccc2C(=O)O)c1Cl [Meclofenamic acid sodium salt monohydrate]	1	0.954	0.891	0.981	0.859	0.903	1.01	1.01
C[N+]1(C)CCC(=C(c2ccccc2)c2ccccc2)CC1 [Diphemanil methylsulfate]	0.987	1.01	1.02	1.02	1.03	1.02	0.991	1
NNC(=O)c1ccncc1 [Isoniazid]	1.02	1.04	1.05	0.942	1.04	1.07	1.01	0.989
Cc1ccc(-c2ncc(Cl)cc2-c2ccc(S(C)(=O)=O)cc2)cn1 [Etoricoxib]	1.01	1.03	1.03	0.989	1.01	1.03	0.972	0.978
NC(=O)N1c2ccccc2CC(=O)c2ccccc21 [Oxcarbazepine]	0.971	0.952	0.981	0.992	0.989	0.995	0.999	1
CC(C)NCC(O)c1ccc2ccccc2c1 (stereo not drawn) [Pronethalol hydrochloride]	0.991	1	0.999	0.982	1	1.01	0.994	0.989
